Data reported in PubChem BioAssay AID1063 (University of Pittsburgh Molecular Library Screening Center, 2008).
Out of some 200,000 compounds screened, about 18,000 (9%) were called active. This is one part of a sample in which actives are shown more often than they occur. A number with no mark means an inactive call. Rule as the data show it: active = inhibition above about 50%; inactive = the rest.

Test: antileishmanial activity against promastigotes – primary screen (AID 1063);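 also: promastigotes grown with compound for 44 hours at 28 °C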
Conditions: Leishmania major promastigotes, resazurin fluorescence viability; at 10 µM; hits give high values

Compound	inhibition
Cc1cc(/C=N/NC(=O)c2cccnc2)c(C)n1CC(C)C	-1.49%
Cc1ccc(NC(=S)N(CCN2CCCCC2)Cc2ccco2)cc1C	13.2%
O=C(NNC(=S)NCCCN1CCOCC1)c1ccncc1	-2.18%
CC(C)(C)NC(=O)Cn1cnc2cc([N+](=O)[O-])ccc2c1=O	3.94%
CCNS(=O)(=O)c1ccc(NC(=O)Nc2cccc(C(F)(F)F)c2)cc1	31.4%
Cc1ccc(S(=O)(=O)Nc2nc(N)n(-c3ccccc3)n2)cc1	-11%
Cc1ccc(-c2csc(NC(=O)Cn3[nH]c(=O)c4ccccc4c3=O)n2)cc1	5.27%
CCCOc1ccc(N/C=C/C(=O)C(C)(C)C)cc1	-5.85%
O=C1CS(=O)CN1c1ccc(Oc2ccccc2)cc1 (stereo not given)	-2.75%
CCOc1cc(NS(=O)(=O)c2ccc(OC)cc2)c(OCC)cc1NC(C)=O	-2.08%
O=C(NCc1ccccc1)C1CCCN(c2nc3ccsc3c(=O)s2)C1 (stereo not given)	-5.75%
COc1ccc(-n2c(C)nn(CC3CC3)c2=O)cc1	-6.72%
Cc1ccc(-c2csc(NNC(=O)c3ccccc3)n2)cc1	16.8%
Cc1ccc(CC(=O)Nc2cccc(C#N)c2)cc1	-0.29%
S=c1[nH]ccn1-c1ccc(Cl)cc1	-8.82%
CCCc1cc(=O)[nH]c(SCC(=O)c2cc(C)n(CCC)c2C)n1	11.3%
O=C(C1CCN(S(=O)(=O)c2ccc(Br)s2)CC1)N1CCN(C2CCCCC2)CC1	59.6% (active)
N#Cc1c(-c2ccc(F)cc2)nc(-c2ccccc2)[nH]c1=O	3.06%
COc1ccc(/C=N/NC(=O)CNC(=O)c2ccc(S(=O)(=O)N3CCCC3)cc2)c(OC)c1	28.7%
Cc1cc2cc3c(cc2nc1SCC(=O)Nc1c(C)cccc1C)CCC3	78.9% (active)
CN(C)c1ccc(C(CNC(=O)c2ccc(F)cc2)c2c[nH]c3ccccc23)cc1 (stereo not given)	96.3% (active)
COc1cccc(N(C(=O)C2COc3ccccc3O2)C(C(=O)NC2CCCCC2)c2ccc(O)cc2)c1 (stereo not given)	98.3% (active)

Compound	inhibition
Cc1cccc(N2CCN(C(=O)c3ccccc3NC(=O)C3CCCCC3C(=O)O)CC2)c1 (stereo not given)	-7.46%
COc1cc(NS(=O)(=O)c2ccc(NC(=O)c3ccc(S(=O)(=O)N4CCCCC4)cc3)cc2)ncn1	-2.97%
Cc1ccc(CN2CCN(Cc3cccc(C)n3)CC2CCO)cc1 (stereo not given)	-2.02%
CCN(CC)Cc1nc2sc(C)c(C)c2c(=O)[nH]1	-6.68%
CCCCCNC(=O)c1cccnc1SCC(=O)Nc1ccccc1OC	54% (active)
O=C(N/N=C1\CCSC1)c1cc(Cl)ccc1O	3.97%
CCOC(=O)/C(C#N)=C/c1ccc(N2CCCCC2)cc1	-8.77%
Nn1c(SCC(=O)Nc2nccs2)nncc1=O	-3.46%
Cc1ccc(C)c(-n2nnnc2SCC(=O)c2c(N)n(C)c(=O)n(C)c2=O)c1	-5.78%
CC(=O)c1ccc(N2CCN(CC(=O)Nc3ccccc3N3CCOCC3)CC2)cc1	12.9%
COc1ccc(C2=NN(C(=O)c3cccnc3)C(c3ccccc3)C2)cc1 (stereo not given)	5.17%
CC(=O)N1CCN(S(=O)(=O)c2c(F)cc(F)c(Cl)c2F)CC1	0.83%
OCCC1CN(Cc2ccc3nsnc3c2)CCN1C1CCCC1 (stereo not given)	20.1%
Nc1cccc(CCc2nc3ccccc3[nH]2)c1	-2.96%
Cc1ccccc1NC(=S)N(CCCN1CCOCC1)Cc1cccs1	61.8% (active)
COC(=O)C(C(=O)Nc1cccc(Cl)c1C)C1CCCC1 (stereo not given)	-0.21%
Cc1[nH]c2ccccc2c1/C=C(/C#N)C(=O)NC(C)C	16.4%
CC(=O)NC(Cc1ccc(F)c(F)c1)C(=O)NC1CCN(c2nnnn2-c2ccccc2)CC1 (stereo not given)	9.51%
C(=N\Nc1ccc2ccccc2n1)/c1ccc2c(c1)OCO2	52.1% (active)
Cc1cccc(NC(=S)Nc2ccc3cn[nH]c3c2)c1	5.93%
CCNS(=O)(=O)c1ccc(NC(=O)c2cncc(Br)c2)cc1	50.3% (active)
CS(=O)(=O)N(CC(=O)NCc1ccco1)c1ccc2c(c1)OCO2	7.89%

Compound	inhibition
CCOC(=O)c1sc(NC(=O)CSc2nc(O)c(Cc3ccccc3)c(=O)[nH]2)nc1C	-5.06%
COCCCNC(=O)/C=C/c1ccc(OCc2c(F)cccc2Cl)cc1	16%
CCN1/C(=C\c2ccc3ccccc3[n+]2CC)Sc2cc(C)ccc21	101% (active)
N#C/C(=C(\O)CCl)c1nnc2n1CCCCC2	-1.52%
CCc1nnc(NC(=O)CSc2nnnn2-c2cccc(C(C)=O)c2)s1	-4.47%
CC1CCCN(S(=O)(=O)c2ccc(C(=O)Nc3nnc(-c4ccncc4)o3)cc2)C1 (stereo not given)	12.2%
CC(OC(=O)CCc1nc(=O)c2ccccc2n1C)C(=O)NCc1ccc2c(c1)OCO2 (stereo not given)	-3.8%
CN(CCc1ccccn1)C(=O)CCC1CCCN(Cc2ccccc2OC(F)F)C1 (stereo not given)	67.9% (active)
O=[N+]([O-])c1ccc(F)cc1Oc1nc(-c2cccnc2)nc2ccccc12	16.9%
Cc1ccc(-c2nc3c(cnn3-c3ccccc3)c(=O)o2)cc1	-4.66%
Cc1ccc(C2CC(c3cccc(Br)c3)n3nc(N)nc3N2)cc1 (stereo not given)	89.8% (active)
CCC(=O)c1ccc(OCC(O)Cn2nc(C)c(C(C)=O)c2C)cc1 (stereo not given)	-1.66%
COc1ccc(/C=C2\CCc3ccccc3C2=O)c(OC)c1OC	8.72%
CCc1nnc(NC(=O)CSc2nc3ccccc3c(=O)n2CCCOC)s1	11.7%
Cc1ccccc1CN1C[C@@H]2C[C@@H](c3cn(C)nc3-c3ccccc3)N3CCC[C@@]23C1=O	9.77%
CC(C)N(Cc1ccccc1)C(=O)COC(=O)c1cnccn1	-4.04%
O=C(CSc1ccc(C(F)(F)F)cc1[N+](=O)[O-])NCCOc1ccccc1	-4.83%
CCOc1ccc(CN2CCN(Cc3ccon3)CC2CCO)cc1 (stereo not given)	-5.47%
CCC1CCCCN1CCCNC(=O)c1cc2c(Cl)nc3ccccc3c2s1 (stereo not given)	100% (active)
CCOc1ccc(C(C)=O)cc1CSc1nnc(-c2ccncc2)n1CCOC	2.51%
COc1ccc(CC(=O)Nc2cc(S(=O)(=O)N3CCCCC3)ccc2N2CCN(C)CC2)cc1	47%
